The panel holds about 83,000 compounds, 20% with a hit somewhere; the sample as a whole holds those more often.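 Cell lines were cultured in 96-well plates, exposed to a single compound concentration, and assessed for percent growth 48 hours later.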 A number with no mark means an inactive call. Activity calls are given as the source filed them. How the source made its calls: active means growth percent below 10; inactive means the rest.

Some test systems named below: SK-MEL-2 melanoma; EKVX NSCLC; SN12C renal; UO-31 renal; TK-10 renal; ACHN renal; CAKI-1 renal; A498 renal; CCRF-CEM leukemia; MOLT-4 leukemia.
What all share (assay): NCI-60 one-dose screen, 48 h (100 = growth as untreated, 0 = no growth, -100 = all killed)
Holding throughout (settings): 10 µM unless noted

Regarding `COc1ccc(OC)c(-c2nc(SCC(=O)c3ccc(C#N)cc3)[nH]c(=O)c2C#N)c1`, the growth in the assay on SK-MEL-2 melanoma is 104%; with EKVX NSCLC, 105%; in the assay on SN12C renal it was 107%; in the assay on UO-31 renal it was 76.9%; in the assay on TK-10 renal, 103%; in the assay on ACHN renal, 97.7%. Further, the growth was 96.8% in the assay with CAKI-1 renal, 106% with A498 renal, 106% with CCRF-CEM leukemia and 103% in the assay on MOLT-4 leukemia.
Take `CN1CCN(c2cc(Nc3cc(C4CC4)[nH]n3)nc(Nc3ccc(CC(=O)NCc4cccc(F)c4)cc3)n2)CC1`: the growth in the assay on SK-MEL-2 melanoma is 48.9%; in the assay with EKVX NSCLC it was 50.3%; in the assay with SN12C renal, 23.5%; in the assay with UO-31 renal, 36.8%; in the assay on TK-10 renal, 34.5%; in the assay on ACHN renal it was 45.9%. Further, the growth in the assay with CAKI-1 renal is 5.36% (active); in the assay on A498 renal it was -28.7% (active); in the assay on CCRF-CEM leukemia it was 36.8%; with MOLT-4 leukemia, 16%.
For `COc1ccc2[nH]c(C(=O)N3CCN(C(=O)OCc4ccc5c(Cl)cc(Cl)c(O)c5n4)CC3)cc2c1`, the growth with SK-MEL-2 melanoma was -77.2% (active); with EKVX NSCLC, -76.6% (active); in the assay with SN12C renal, -83.8% (active); in the assay with UO-31 renal, -100% (active); in the assay with TK-10 renal it was -99.2% (active); in the assay with ACHN renal it was -100% (active). For the same molecule, the growth with CAKI-1 renal is -95.6% (active); in the assay on A498 renal it was -13.8% (active); with CCRF-CEM leukemia, -9.25% (active); in the assay on MOLT-4 leukemia it was -6.74% (active).
On to `N=C(N)c1ccc(-c2ccc(-c3ccc(Cl)c(Cl)c3)s2)nc1`, for which the growth in the assay with SK-MEL-2 melanoma was 102%; with EKVX NSCLC, 62.8%; in the assay with SN12C renal, 36.6%; with UO-31 renal, 32.7%; in the assay with TK-10 renal it was 112%; in the assay with ACHN renal, -62.8% (active). Also, the growth in the assay with CAKI-1 renal is -60.1% (active); in the assay on A498 renal, 90.7%; in the assay with CCRF-CEM leukemia, -1.55% (active); in the assay on MOLT-4 leukemia it was -26.3% (active).
Turning to `CSc1oc(C)nc1[P+](c1ccccc1)(c1ccccc1)c1ccccc1`, the growth with SK-MEL-2 melanoma is 84.4%; with EKVX NSCLC it was 73.8%; in the assay on SN12C renal, 82.2%; with UO-31 renal, 102%; in the assay with TK-10 renal, 88.2%; with ACHN renal, 97.6%. In addition, the growth in the assay with CAKI-1 renal is 88%; in the assay with A498 renal, 64.5%; in the assay with CCRF-CEM leukemia, 51.8%; in the assay with MOLT-4 leukemia, 68%.
Turning to `CNC(=O)c1ccccc1Oc1nc(Nc2cc(OC)c(OC)c(OC)c2)ncc1Br`, the growth with SK-MEL-2 melanoma is 1.29% (active); in the assay with EKVX NSCLC, 55.3%; in the assay with SN12C renal it was 75.8%; with UO-31 renal it was 33%; in the assay on TK-10 renal, 50.5%; in the assay with ACHN renal, 67.1%. Besides, the growth is 37% in the assay on CAKI-1 renal, -18.3% (active) in the assay with A498 renal, 59.5% in the assay with CCRF-CEM leukemia and 68.6% in the assay on MOLT-4 leukemia.
Turning to `COc1ccccc1N1CCCCC1`, the growth in the assay on SK-MEL-2 melanoma was 104%; with EKVX NSCLC, 98.1%; in the assay on SN12C renal, 93.9%; in the assay on UO-31 renal, 98.9%; with TK-10 renal it was 95%; in the assay with ACHN renal, 103%. Moreover, the growth was 97.8% with CAKI-1 renal, 83.9% in the assay with A498 renal, 108% in the assay with CCRF-CEM leukemia and 100% with MOLT-4 leukemia.
For `N=C(N)c1ccc(-c2ccc(-c3ccccc3)o2)cc1`, the growth in the assay on SK-MEL-2 melanoma is -86.6% (active); in the assay with EKVX NSCLC it was -18.1% (active); in the assay on SN12C renal, -39.5% (active); in the assay on UO-31 renal, -82.2% (active); in the assay on TK-10 renal it was -77.4% (active); in the assay with ACHN renal it was -65.9% (active). Also, the growth in the assay on CAKI-1 renal is -1.49% (active); in the assay on A498 renal it was -21.9% (active); in the assay on CCRF-CEM leukemia, -39.4% (active); with MOLT-4 leukemia, -56.2% (active).
For `COc1ccc(/C=C/C(=O)c2cc3c(N)c(C(=O)Nc4cccc5ccccc45)sc3nc2C)cc1`, the growth in the assay with SK-MEL-2 melanoma was 70.9%; with EKVX NSCLC, 92.4%; in the assay on SN12C renal, 87.5%; in the assay on UO-31 renal, 62.7%; with TK-10 renal it was 94.2%; in the assay with ACHN renal it was 71.8%. Also, the growth with CAKI-1 renal is 48.6%; with A498 renal it was 44.2%; in the assay with CCRF-CEM leukemia it was 33.6%; with MOLT-4 leukemia it was 100%.
As for `O=C1C(Cl)=C(NCCCCCCNC2=C(Cl)C(=O)c3ccccc3C2=O)C(=O)c2ccccc21`, the growth with SK-MEL-2 melanoma is 84.5%; with EKVX NSCLC, 91.9%; in the assay on SN12C renal it was 83.6%; in the assay on UO-31 renal, 83.9%; in the assay on TK-10 renal, 109%; in the assay on ACHN renal it was 104%. Also, the growth is 97.8% in the assay with CAKI-1 renal, 72.9% in the assay on A498 renal, 97.3% with CCRF-CEM leukemia and 82.4% with MOLT-4 leukemia.
Consider `CCOC(=O)n1ccn(C)c1=S`, for which the growth in the assay with SK-MEL-2 melanoma was 97.8%; in the assay with EKVX NSCLC, 100%; in the assay on SN12C renal it was 105%; with UO-31 renal, 80.7%; in the assay with TK-10 renal, 98.6%; in the assay with ACHN renal, 99.3%. Further, the growth was 95.4% in the assay with CAKI-1 renal, 115% in the assay on A498 renal, 98% in the assay with CCRF-CEM leukemia and 103% in the assay on MOLT-4 leukemia.
For the molecule `CCN1CCN(C(=O)[C@]23CCC(C)(C)C[C@@H]2C2=CC[C@@H]4[C@@]5(C)CCC(=O)C(C)(C)[C@@H]5CC[C@@]4(C)[C@]2(C)CC3)CC1`, the growth in the assay with SK-MEL-2 melanoma is 77.1%; with EKVX NSCLC it was 63.3%; in the assay on SN12C renal it was 51.8%; in the assay on UO-31 renal it was 34.1%; with TK-10 renal, 80.4%; with ACHN renal, 65.7%. For the same molecule, the growth in the assay with CAKI-1 renal was 60%; in the assay on A498 renal, -7.95% (active); with CCRF-CEM leukemia, 37.5%; in the assay with MOLT-4 leukemia it was 10.1%.
In the case of `CCSc1oc(-c2ccccc2)nc1[P+](c1ccccc1)(c1ccccc1)c1ccccc1`, the growth with SK-MEL-2 melanoma was -9.57% (active); in the assay with EKVX NSCLC, 11%; with SN12C renal, 3.37% (active); with UO-31 renal, -31.3% (active); in the assay on TK-10 renal, 24.1%; in the assay on ACHN renal, -5.44% (active). Besides, the growth in the assay with CAKI-1 renal was 1.2% (active); with A498 renal, -32.8% (active); with CCRF-CEM leukemia, 11.1%; in the assay on MOLT-4 leukemia, 1.34% (active).

The values are drawn from PubChem BioAssay (NCI).
